Source: PubChem BioAssay
In the library only some 6.8% were active in any assay of this set; here they are far more common.
Tcruzi_prolif – blocks T. cruzi growth in NIH3T3 culture. T. cruzi beta-gal in NIH3T3, GalScreen luminescence, 90 h. inhibition, % at 8.34 µM. hit rate 5.9% among 77,000. AID 624255;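 active = mean inhibition above about 93%, with at least 55% of replicates each passing it, limit read from the data, passing the limit was not always enough; inconclusive = only one of those two conditions holds; inactive = neither condition holds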
Pf_Dd2_inh – inhibitors of Plasmodium falciparum Dd2 growth. AID 1159554. P. falciparum Dd2 growth, SYBR Green, 72 h; stronger effect = lower value. hit rate 2.3% among 94,000. activity change, % at 10 µM; in the data active = activity change below about -80%; inconclusive = no clear call, values can overlap the other calls
C_diff_HTS – inhibitors of Clostridium difficile growth; hit rate 0.25% among 86,000; Clostridium difficile clinical isolate growth, OD600, 24 h; stronger effect = lower value; growth activity, negative = inhibition, % at 16 µg/mL (by protocol); AID 1259249;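 active = mean growth activity at or below -80% and every replicate also at or below -80%; inconclusive = mean at or below -80% but some replicate above -80%; inactive = mean growth activity above -80%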;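 note: 0% = DMSO wells and -100% = levofloxacin 16 µg/mL wells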
* hit, by the source's call; ? = inconclusive; nt = not tested or not shown; ! = repeats disagree.

SMILES Tcruzi_prolif Pf_Dd2_inh C_diff_HTS
C[C@@H]1CCCCO[C@H](CN(C)C(=O)Nc2ccc(C(F)(F)F)cc2)[C@H](C)CN([C@H](C)CO)C(=O)c2cc(NS(=O)(=O)c3ccccc3)ccc2O1 98 -86* 9
Cc1cccc(S(=O)(=O)N2CCCCN3[C@H](CO)[C@@H](c4ccc(-c5ccccc5)cc4)[C@H]3C2)c1 58 -8 51
CCCN(C)C[C@H]1OCCCC[C@H](C)Oc2ccc(NS(=O)(=O)c3ccc(OC)cc3)cc2C(=O)N([C@H](C)CO)C[C@H]1C 82 -86* 1
C[C@H](CO)N1C[C@H](C)[C@H](CN(C)Cc2ccc(C(=O)Nc3ccccc3N)cc2)Oc2ccc(NC(=O)Cc3ccccc3)cc2CC1=O nt -87* 15
C[C@H](CO)N1C[C@H](C)[C@H](CN(C)Cc2ccc(-c3ccccc3)cc2)Oc2c(NC(=O)c3nc4ccccc4s3)cccc2C1=O 64 -47 4
N#Cc1cccc(-c2ccc3c(c2)[C@@H]2[C@@H](CCN2C(=O)c2ccncc2)[C@H](CO)N3)c1 62 -39 -1
C[C@@H]1CCCCO[C@@H](CN(C)C(=O)c2ccccc2)[C@H](C)CN([C@H](C)CO)C(=O)c2cc(NC(=O)Nc3cccc4ccccc34)ccc2O1 102* -19 1
NC(=O)NCC#Cc1ccc2c(c1)[C@]1(C(=O)N2)[C@H](C(=O)O)[C@H]2C(=O)O[C@H](c3ccccc3)[C@H](c3ccccc3)N2[C@@H]1c1ccc(O)cc1 nt nt -2
C[C@@H]1CN([C@@H](C)CO)C(=O)c2cc(NC(=O)Nc3ccc(F)cc3)ccc2O[C@@H]1CN(C)Cc1ccc(C(=O)Nc2ccccc2N)cc1 nt -84* 26
COc1ccc2c3c([nH]c2c1)[C@@H](CO)N(C(=O)Nc1ccc(F)cc1)CC31CN(Cc2ccccc2OC)C1 nt -92* -11
COc1ccc2c3c(n(C)c2c1)[C@@H](CO)N(C(=O)CN(C)C)CC31CN(C(=O)NC(C)C)C1 nt -1 -3
C[C@@H]1CCCCO[C@@H](CN(C)Cc2ccc(C(F)(F)F)cc2)[C@H](C)CN([C@H](C)CO)C(=O)c2cc(NC(=O)Nc3ccc4c(c3)OCO4)ccc2O1 79 -6 nt
COc1ccc2c3c([nH]c2c1)[C@H](CO)N(C(=O)Nc1ccc(F)cc1)CC31CN(Cc2ccccc2OC)C1 nt -54 nt
C[C@@H]1CN([C@@H](C)CO)C(=O)c2cc(NS(=O)(=O)c3ccccc3)ccc2O[C@@H]1CN(C)C(=O)Nc1ccccc1 -3 4 6
O=C(C[C@H]1CC[C@H]2[C@@H](COC[C@@H](O)CN2C(=O)Nc2ccc(C(F)(F)F)cc2)O1)NCCc1ccncc1 35 -3 -9
C[C@H](CO)N1C[C@H](C)[C@@H](CN(C)Cc2ccc(C(F)(F)F)cc2)Oc2ccc(NC(=O)NC3CCCCC3)cc2CC1=O 73 -21 1
C[C@@H](C(=O)N(C)C[C@@H]1OCc2ccccc2-c2c(n(C)c3ccccc23)C(=O)N([C@@H](C)CO)C[C@@H]1C)c1ccccc1 nt -86* 9
O=C(C1CC1)N1CC[C@@H]2[C@H](CO)Nc3ccc(-c4ccc(F)cc4)cc3[C@@H]21 42 0 -13
C[C@@H]1CN([C@H](C)CO)C(=O)c2cc(C#CC3CCCCC3)cnc2O[C@H]1CN(C)S(=O)(=O)c1ccc(F)cc1 86 -41 2
CO[C@@H](CN(C)S(=O)(=O)c1ccc(Cl)cc1)[C@H](C)CN(Cc1ccccc1Cl)[C@@H](C)CO 71 -28 nt
CCc1csc(N2[C@H](C#N)[C@H](c3ccc(-c4ccc(F)cc4)cc3)[C@H]2CO)n1 94 -2 5
CC(C)NC(=O)Nc1ccc2c(c1)C(=O)N([C@@H](C)CO)C[C@@H](C)[C@H](CN(C)C(=O)c1ccncc1)OCCCC[C@@H](C)O2 -2 30 -3
C[C@@H]1CCCCO[C@H](CN(C)C(=O)Nc2ccc3c(c2)OCO3)[C@H](C)CN([C@H](C)CO)C(=O)c2cc(NC(=O)C3CCCCC3)ccc2O1 47 -86* -5
CC(C)CC#Cc1ccc([C@@H]2[C@@H](CO)N3CCCCN(S(=O)(=O)Cc4ccccc4)C[C@@H]23)cc1 80 -83* -4
Cc1ccc(S(=O)(=O)N(C)C[C@H]2Oc3ccc(NC(=O)Nc4cccc5ccccc45)cc3C(=O)N([C@H](C)CO)C[C@@H]2C)cc1 44 -40 nt
SMILES Tcruzi_prolif Pf_Dd2_inh C_diff_HTS
Cc1ccc(-c2ccc3c(c2)O[C@@H](CN(C)C(=O)C2CCC2)[C@@H](C)CN([C@@H](C)CO)S3(=O)=O)cc1 31 -46 6
COc1ccc(S(=O)(=O)Nc2cccc3c2O[C@H](CN(C)S(=O)(=O)c2ccc(F)cc2)[C@@H](C)CN([C@H](C)CO)C3=O)cc1 24 -23 4
COCC#Cc1ccc(CC[C@H]2O[C@H]3CC[C@@H](CO)O[C@H]3C[C@@H]2n2cc(C3CC3)nn2)cc1 nt -89* 5
COc1cccc(S(=O)(=O)N(C)C[C@@H]2Oc3ncc(C#CC(C)C)cc3C(=O)N([C@H](C)CO)C[C@H]2C)c1 88 -37 1
COc1ccc(C#Cc2ccc([C@@H]3[C@H](CO)N4CCCCN(C(=O)Nc5cccc(F)c5)C[C@@H]34)cc2)cc1 62 -84* -85*
CCS(=O)(=O)N1[C@H](C#N)[C@@H](c2ccc(C#Cc3ccccc3F)cc2)[C@H]1CO 34 3 1
CCCNC(=O)Nc1ccc2c(c1)C(=O)N(C)C[C@@H](OC)[C@@H](C)CN(Cc1ccc(-c3ccccn3)cc1)[C@H](C)CO2 10 -24 nt
COc1ccc(C#Cc2ccc([C@@H]3[C@H]4CN(C(=O)Nc5cccc(F)c5)CCCCN4[C@H]3CO)cc2)cc1 68 -51 53
CO[C@@H]1CN(C)C(=O)c2ccc(NC(=O)C3CCC3)cc2OC[C@H](C)N(CC2CCCCC2)C[C@@H]1C 3 -69 nt
CCC(=O)N1CC2(CCN(Cc3nccs3)CC2)c2c(n(C)c3cc(OC)ccc23)[C@@H]1CO nt -36 -3
CC(C)(C)[S@](=O)N1Cc2cc(C(=O)N[C@@H]3CCN(Cc4ccccc4)C3)nc(-c3cccc(-c4cccnc4)c3)c2[C@@H]1CCO 91 -88* nt
CCCNC(=O)N1CC2(CCN(C(=O)CC)CC2)c2c(n(C)c3cc(OC)ccc23)[C@H]1CO nt 20 1
C[C@@H]1CN([C@H](C)CO)C(=O)c2cc(-c3ccc(F)cc3)cnc2O[C@H]1CN(C)C(=O)Nc1ccccc1F 45 -19 -5
COc1ccc(NC(=O)Nc2ccc3c(c2)C(=O)N([C@@H](C)CO)C[C@H](C)[C@@H](CN(C)Cc2ccc(C(F)(F)F)cc2)OCCCC[C@@H](C)O3)cc1 66 -91* 5
COCC(=O)N1CCCCN2[C@H](C1)[C@@H](c1ccc(-c3cccc(C)c3)cc1)[C@@H]2CO 84 8 -11
COc1ccc(S(=O)(=O)Nc2ccc3c(c2)C(=O)N([C@@H](C)CO)C[C@H](C)[C@@H](CN(C)S(=O)(=O)c2c(C)noc2C)OCCCC[C@H](C)O3)cc1 34 -34 -1
COc1ccc(C#Cc2ccc3c(c2)[C@H]2[C@H](CCN2Cc2nccs2)[C@H](CO)N3)cc1 nt -85* 30
